D1 potentiator = potentiators of human D1 dopamine receptor. HEK293 TREx D1 cells, calcium flux, dopamine EC20 potentiation. potentiation, % at 10 µM. 360,000 compounds, 0.036% hits. AID 504651; in the data active = potentiation above about 30%; also: 0% is about no effect
Target sequence (P21728 whole entry, looked up): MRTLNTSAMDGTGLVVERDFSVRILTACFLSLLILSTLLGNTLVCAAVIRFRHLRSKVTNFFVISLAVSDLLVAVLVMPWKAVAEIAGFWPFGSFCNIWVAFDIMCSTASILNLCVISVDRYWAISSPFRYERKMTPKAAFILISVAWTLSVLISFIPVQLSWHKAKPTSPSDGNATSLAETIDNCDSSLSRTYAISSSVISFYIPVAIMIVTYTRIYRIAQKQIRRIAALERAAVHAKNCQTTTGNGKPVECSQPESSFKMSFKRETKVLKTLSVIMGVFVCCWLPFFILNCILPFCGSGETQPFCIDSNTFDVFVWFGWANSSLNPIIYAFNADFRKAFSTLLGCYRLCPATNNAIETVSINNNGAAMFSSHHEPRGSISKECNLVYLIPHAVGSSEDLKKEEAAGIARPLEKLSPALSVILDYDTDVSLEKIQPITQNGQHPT
TRHR PAM = allosteric enhancers of human TRH receptor; P34981; TRHR cells, fluo-8 calcium fluorescence, EC20 TRH enhancement; enhancement, % at 2 µM; 360,000 compounds, 0.66% hits; AID 493056; in the data active = enhancement above about 30%; also: 0% is about no effect
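TRHR-expressing cells loaded with fluo-8 calcium dye were read kinetically (ex 480/em 530) during compound addition, then stimulated with an EC20 of TRH (10 nM final). Enhancement of the Gq-mediated intracellular calcium response was scored.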
D1 ag = activates the human D1 dopamine receptor. 360,000 compounds, 1% hits. activation, % at 2 µM. HEK293 T-REx D1 cells, calcium flux, agonist mode. AID 504660. P21728; also: 0% is about no effect
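Inducible HEK293 T-REx D1 cells, force-coupled to calcium signalling, were plated at 4000 cells/well with tetracycline and held overnight at 30 C. After no-wash calcium dye loading, compound-evoked calcium rise over 180 s flagged agonists.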
D1 antag = blocks dopamine activation of the human D1 receptor | activity change, negative = inhibition, % at 10 µM | P21728 | HEK293 TREx D1 cells, calcium flux, dopamine EC80; hits give low values | 360,000 compounds, 3.2% hits; in the data active = activity change below about -30%; also: % is scaled to controls: 0 for no effect and ±100 for the full control effect
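Inducible Hek293 Trex D1 cells (tetracycline, overnight, 30 C). Calcium dye 30–90 min RT. Antagonist mode: EC80 dopamine added after 180 s compound read.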
TRHR ag = activates the human TRH receptor | P34981 | 360,000 compounds, 0.18% hits | activation, % at 2 µM | AID 493084 | TRHR cells, calcium flux fluo-8, FDSS agonist mode; also: 0% is about no effect
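Agonist-mode FDSS calcium read (Ex 480/Em 530, 1 s cycles) in 1536-well TRHR cells with fluo-8 dye, after 10-cycle baseline and 23 nL compound addition; TRH at EC20 (10 nM final) added afterwards for the enhancer phase.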
Epigenetic reg = epigenetic control regulation, reporter derepression | murine LDR cells, GFP reporter derepression, 30 h | Potency, µM (titrated, usually from 53.9 µM), for the others: at the top dose GFP activation, hits mostly activators | 280,000 compounds, 0.2% hits; active = well fitted activation curve with a large enough effect; inconclusive = small, poorly fitted or top-dose-only effect; also: potency is read from the fitted curve at half-maximal effect; % of control where 0% means no effect; nearly all actives have a fitted effect of over 60% in size
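Reporter derepression read as number of fluorescent GFP-positive objects, 20-120 um in size, counted by laser-scanning cytometer. Mouse LDR line with an epigenetically silenced CMV-GFP locus; compound incubation 30 h, 37 C.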
* hit, by the source's call; ? = inconclusive; / = no result given; ! = not active in a repeat; [ ] = another dose, or the depositor's remark. Shown are actives, neighbours in structure and some others; about 4.6% of the full set was active somewhere. Rule as the data show it, unless noted: active = activation above about 30%; inactive = the rest.

SMILES	D1 potentiator	TRHR PAM	D1 ag	D1 antag	TRHR ag	Epigenetic reg
CCCn1c(=O)c(C(=O)NNC(=O)c2ccccc2Cl)c(O)c2ccccc21	-6	-2	21	-19	30*	/
Cc1nc2sccn2c(=O)c1S(=O)(=O)NCC1CCN(Cc2ccccc2Cl)CC1	9	-1	5	-66*	1	/
O=C(Cc1cccc(C(F)(F)F)c1)Nc1cc(S(=O)(=O)N2CCOCC2)ccc1N1CCCC1	-24	-17	1	-43*	2	/
COc1ccccc1CNC(=O)CN1C(=O)CSc2ccc(S(=O)(=O)N(C)C)cc21	-2	-4	1	6	0	-3%
CC(=O)Nc1cc(C(=O)NCc2ccc(F)cc2)ccc1S(=O)(=O)c1ccc(C)cc1	1	1	-4	-67*	-1	1%
COc1cccc(-n2c(SCC#N)nnc2-c2cnccn2)c1	3	-7	1	-9	0	1%
COc1ccc(CCN2CC(C(=O)Nc3ccc4c(c3)OCO4)CC2=O)cc1OC (centres undefined)	0	-11	3	-4	0	0%
CC(C)[C@H](NC(=O)N1CCn2c1nc1ccccc12)C(=O)N[C@H](Cc1ccccc1)C(=O)O	-8	-1	1	-3	0	/
c1ccc(SCCOCCN2CCc3ccccc3C2)cc1	-9	6	3	-48*	0	7%
CNCc1cc(Br)c(OCC(=O)Nc2ccccc2OC)c(OC)c1	-4	4	14	3	2	2%
CC(C)CNC(=O)c1ccccc1NC(=O)c1ccc(CSc2ccccc2)cc1	-9	9	32*	1	3	0%
O=C(CN1CCN(C(=O)C2COc3ccccc3O2)CC1)Nc1ccccc1 (centres undefined)	-8	-3	3	-33*	1	-2%
CC1=C(C(=O)OC2CCCCCC2)C(c2ccc(C)o2)C2=C(CCCC2=O)N1 (centres undefined)	-9	-5	-2	-33*	0	0%
CCCCCCCOC(=O)C[N+](C)(C)CCOC1CC2CCC1(C)C2(C)C (centres undefined)	6	-1	131*	42	1	1%
N#C/C(=C/c1ccncc1)c1nc2ccccc2s1	-2	16	101*	1	16	8%
C/C(=N\Nc1ccc(C(=O)O)cc1)c1ccc(Cl)s1	0	0	50*	4	1	/
O=[N+]([O-])c1ccccc1CN1CCN(Cc2c[nH]c3ccccc23)CC1	-10	20	19	-30*	2	-1%
O=C1c2ccccc2C(=O)N1Cc1nc2ccccc2c(=O)n1Cc1ccco1	6	6	3	18	0	1%
CCCCOc1ccc(C(=O)Nc2ccc(CN3CCOCC3)cc2)cc1	-7	-6	19	-36*	3	/
CC(C)OCCCNc1ncnc2c1cnn2-c1ccccc1	-2	33*	0	-37*	0	-1%
NNC(=O)c1cccnc1Oc1ccccc1	-1	2	4	-4	0	1%
Cc1cccc(NC(=O)c2sc3nc(-c4ccccc4)cn3c2C)c1C	-2	8	6	5	0	?
CCC1(c2ccc(F)cc2)NC(=O)N(CC(=O)Nc2cccnc2Cl)C1=O (centres undefined)	5	4	43*	6	5	/
COc1ccccc1NC(=O)CSc1n[nH]c(-c2cccnc2)n1	1	0	0	5	0	/
CN(Cc1nc(Cc2ccccc2F)no1)Cc1cccc2ncccc12	-6	1	13	-40*	0	-2%
SMILES	D1 potentiator	TRHR PAM	D1 ag	D1 antag	TRHR ag	Epigenetic reg
COc1ccc(C(=O)/C=C2\Sc3ccccc3N2C)cc1	2	0	0	-21	-1	-3%
Cc1cc(NC(=S)N(CCCN2CCN(C)CC2)Cc2ccco2)ccc1Cl	0	-7	9	-31*	0	5%
CCCCN(CC)CCNC(=O)C1CCCN(c2ncnc3onc(C)c23)C1 (centres undefined)	1	-5	-1	-30*	1	0%
O=C(COc1ccc(Br)cc1CNCCc1ccccc1)NCc1ccccc1	-8	-3	28	/	2	1%
COc1ccc(C2=NCCc3cc(OC)c(OC)cc32)cc1OC	-3	3	2	9	-1	-2%
CC(=O)O[C@H]1C2=CO[C@H](C)[C@H]3[C@H]4C5=C([C@H](O)[C@H]6O[C@@H]6C5=O)[C@H](O[C@H]4C)[C@@]23C(=O)[C@H]2O[C@@H]21	/	/	/	/	/	18%[10.1 µM]
COc1ccc(C)cc1N(C)C(=O)c1sc2nc3n(c(=O)c2c1C)CCCCC3	-4	12	43*	-12	24	?
CN1C(C(=O)c2ccccc2)=C(NC(=O)c2ccccc2Br)c2ccccc2S1(=O)=O	0	-8	-1	-5	0	13%
O=C(CC(c1ccccc1)c1ccccc1)Nc1ncn[nH]1	-5	5	1	-36*	0	1%
Nc1cc(S(=O)(=O)N2CCCCC2)ccc1N1CCCCC1	-6	0	8	-21	0	/
Cc1cc(=O)[nH]c2nnc(SCc3cccc(C(F)(F)F)c3)n12	5	-1	-2	/	0	4%
CC(OC(=O)c1ncc(Cl)c(Cl)c1Cl)C(=O)NC1CCCCC1C (centres undefined)	0	-1	2	-32*	0	/
OCCN1CCN(CC/C=C2/c3ccccc3Sc3ccc(Cl)cc32)CC1	-5	0	27	-100*	-1	/
CSc1ccc(S(=O)(=O)NC(C)c2ccccc2)cc1 (centres undefined)	4	-3	-1	-14	0	0%
CCCCc1c(C)nc(Nc2ccc(OC)cc2)[nH]c1=O	-1	7	1	-37*	0	-1%
Fc1ccccc1Cc1noc(CN2CCN(C/C=C/c3ccccc3)CC2)n1	4	-5	1	-53*	0	-1%
CCOC(=O)N1CCN(c2nnnn2-c2ccccc2)CC1	-3	2	-1	12	1	-8%
CCO[C@@H]1OC(C(=O)N2CCN(C)CC2)=C[C@H](C(C)(C)C)[C@H]1CCCO	8	35*	-3	18	0	0%
COc1cccc2sc(N3CCN(C(=O)CCS(=O)(=O)c4ccc(F)cc4)CC3)nc12	-2	-7	7	/	0	2%
O=C(NC1CCCCC1)c1ccc(CS(=O)Cc2ccccc2Cl)o1 (centres undefined)	-2	-3	-1	-64*	0	/
N=c1c(C(=O)NCC2CCCO2)cc2c(=O)n3ccccc3nc2n1Cc1ccccc1Cl (centres undefined)	-2	6	5	-39*	2	/
Cc1ccccc1OC1C=CC(c2ccccc2)OC1CO (centres undefined)	/	/	/	/	/	1%[10.1 µM]

Screening data: PubChem BioAssay, National Center for Advancing Translational Sciences (NCATS)
